Measured values taken from PubChem BioAssay AID441 (NMMLSC, 2006).
The whole screen tested about 24,000 compounds, of which about 70 (0.3%) were called active. Shown is part of a subset that was picked to be rich in actives. Unmarked numbers belong to inactive results. Cut-off read from the data, not from the text of the source: active = inhibition above about 30%; inconclusive = no clear call, values can overlap the other calls; inactive = below that.

Each compound was assayed against N-formyl peptide receptor 2 (Homo sapiens) (UniProt P25090) (assay: human FPRL1 ligands by binding competition, primary screen, cell-based, FPR counter-screen, flow cytometry (AID 441;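 note: 0% = buffer alone and 100% = receptor blocker peptide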)). Details: FPRL1-expressing cells, fluorescent ligand binding inhibition, stronger effect = higher value, concentration not given here.
N-formyl peptide receptor 2 (Homo sapiens), sequence (P25090 whole entry, looked up): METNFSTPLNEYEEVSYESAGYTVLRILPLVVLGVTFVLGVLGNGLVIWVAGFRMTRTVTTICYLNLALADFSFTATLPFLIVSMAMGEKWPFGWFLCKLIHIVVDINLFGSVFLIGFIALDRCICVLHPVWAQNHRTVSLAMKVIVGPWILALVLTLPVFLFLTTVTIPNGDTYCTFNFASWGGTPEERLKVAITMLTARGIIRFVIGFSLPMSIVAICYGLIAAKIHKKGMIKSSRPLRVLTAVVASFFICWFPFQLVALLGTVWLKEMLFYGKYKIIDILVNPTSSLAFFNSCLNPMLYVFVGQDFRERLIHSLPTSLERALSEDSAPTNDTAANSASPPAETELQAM
`CCCSc1nc2c(c(=O)[nH]c(=O)n2C)n1CCc1ccccc1` was tested, and the inhibition was 0.6%. Compound `c1ccc(Cc2nn3c(Cn4cnc5ccccc54)nnc3s2)cc1` has an inhibition of 4.2%. Compound `O=C(NCc1ccco1)C1CCCN(S(=O)(=O)c2cnc[nH]2)C1` (configuration not stated) has an inhibition of 0.2%. Compound `O=C(Cn1nc(Cc2cccnc2)c2ccccc2c1=O)NCC1COc2ccccc2O1` (configuration not stated) has an inhibition of -7.3%. `N#CCCN1CCN(S(=O)(=O)c2ccc(S(=O)(=O)N3CCCC3)cc2)CC1` gave an inhibition of 1.9%. With `COc1cc(C2C(C(=O)Nc3ccc(F)cc3)=C(C)Nc3nc(CCCO)nn32)cc(OC)c1OC` (configuration not stated) the inhibition was -2.7%. `COc1ccc(NC(=O)C2CCCN(S(=O)(=O)c3cccc4cccnc34)C2)cc1` (configuration not stated) gave an inhibition of -6%. `COc1ccc(NC(C)=O)cc1NC(=O)CN1CCN(c2ccccn2)CC1` showed an inhibition of -0.9%. For `CC1Cc2cc(/C(O)=C3\C(=O)C(=O)N(CCN4CCOCC4)C3c3ccccc3F)ccc2O1` (configuration not stated), the inhibition was 30.8% (active). `CCOC(=O)c1nnn(-c2nonc2OC)c1-c1ccccc1` showed an inhibition of 5.9%. `CCOC(=O)c1oc2c(CN3CCN(C)CC3)c(O)ccc2c(=O)c1-c1ccc(Br)cc1` showed an inhibition of -3%. Compound `O=C(Cn1cnc2c(nnn2Cc2ccc(F)cc2)c1=O)NCc1ccc2c(c1)OCO2` has an inhibition of -2.3%. In the case of `Cc1cc(C)c(C#N)c(SCc2[nH]nc3c2C(c2ccccc2)C(C#N)=C(N)O3)n1` (configuration not stated), the inhibition is reported as -9.6%. In the case of `Cc1cc(C)cc(N(CC(=O)NCC2CCCO2)S(=O)(=O)c2c(C)noc2C)c1` (configuration not stated), the inhibition is reported as 3.6%. Compound `Cc1noc(C)c1S(=O)(=O)NCCc1ccc(S(N)(=O)=O)cc1` has an inhibition of 3%. Compound `COC(=O)c1ccc(CN(c2ccccc2OC)S(=O)(=O)c2cccs2)o1` has an inhibition of -4.4%. In the case of `CCOC(=O)c1ccc(-n2c(C)nc3c(cnn3-c3ccccc3C)c2=O)cc1`, the inhibition is reported as -6%. Work on `Cc1nnc(SCCCn2c(N3CCCCC3)nc3c2c(=O)[nH]c(=O)n3C)s1` yielded an inhibition of 0.8%. In the case of `CCN(CCCNC(=O)C1CCN(S(=O)(=O)c2cnc[nH]2)CC1)c1ccccc1`, the inhibition is reported as -1.3%. `c1cc(-c2nn[nH]n2)ccc1CN1CCCCC1` gave an inhibition of -4.3%. For `CCOC(=O)C1C(=O)C=C(c2ccc(OC)cc2)CC1c1ccco1` (configuration not stated), the inhibition was -6.4%. In the case of `O=C1NC2(CCCCC2)N=C1c1ccccc1`, the inhibition is reported as -5.4%. Work on `CC1CN(C(=O)c2ccc3c(c2)OCO3)OC(c2ccccc2)O1` (configuration not stated) yielded an inhibition of 5.6%. Work on `Cc1c2cnn(-c3ccccc3)c(=O)c2c(C)n1CCCC(=O)N1CCN(C)CC1` yielded an inhibition of 0%. With `CN(C)/C=C1\C=C(c2ccccc2)OC1=O` the inhibition was -0.8%. `Cc1cccc(N2C(=O)SC(N(CC(=O)O)c3cccc(C)c3)C2=O)c1` (configuration not stated) showed an inhibition of 0.6%. Work on `O=C(CCN1C(=O)c2ccccc2C1=O)NCCN1CCOCC1` yielded an inhibition of 3.1%. Work on `CCOc1ccccc1C1CC(c2ccccc2)Nc2nc(N)nn21` (configuration not stated) yielded an inhibition of 0.2%. Work on `COCCCN1C(=O)C(=O)/C(=C(/O)c2ccc3c(c2)CC(C)O3)C1c1cccnc1` (configuration not stated) yielded an inhibition of 28.3%. In the case of `O=C(Nc1cccnc1)c1ccc2c(c1)OCO2`, the inhibition is reported as -0.1%. For `COc1ccc(-c2noc(-c3cccc(OC)c3OC)n2)cc1OC`, the inhibition was -2.6%. In the case of `Cn1c(CNC(=O)C(C)(C)C)nc2ccccc21`, the inhibition is reported as -0.3%. `COc1cccc(C(CC(=O)NCCN2CCOCC2)NS(=O)(=O)c2ccc(C)cc2)c1OC` (configuration not stated) gave an inhibition of 0.8%. For `Cc1nc2ccc(S(=O)(=O)NCC(=O)O)cc2s1`, the inhibition was 6.9%. Compound `Cc1cc(C)c2c(n1)nn1c(N3CCN(c4cccc(Cl)c4)CC3)cc(C)nc21` has an inhibition of 1.1%. With `CC(=O)c1c(C)[nH]c(C(=O)NCCCN2CCCC2)c1C` the inhibition was 2.2%. Work on `Cc1ccc(-n2nc3cc(Cl)c(NC(=O)c4ccco4)cc3n2)cc1` yielded an inhibition of -4.7%. With `O=C(c1ccccc1)c1cccn1CC(=O)N1CCN(c2ccc(F)cc2)CC1` the inhibition was 14.7%. Compound `CC(C)C[C@H](NC(=O)Nc1cccc(C(F)(F)F)c1)C(=O)O` has an inhibition of 2.8%. `COc1ccc(N2C(=O)CCC(C(=O)N(C)C3CCCCC3)C2c2ccc(OC)c(OC)c2)cc1` (configuration not stated) was tested, and the inhibition was -4.6%. `CC(=O)NC1CC2CCCC(C1)N2CC(=O)Nc1ccccc1` (configuration not stated) gave an inhibition of 2.2%. Work on `COc1cccc(OCC(O)CN2CCN(CCO)CC2)c1` (configuration not stated) yielded an inhibition of 2.6%. `CCCS(=O)(=O)N1CCC(C(=O)NCCCN(C)Cc2ccccc2)CC1` was tested, and the inhibition was -2.9%. Compound `CC(=O)Nc1cc(C(=O)O)ccc1S(=O)(=O)c1ccc(Cl)cc1` has an inhibition of -2.1%. In the case of `Nc1scc(-c2ccncc2)c1Cl`, the inhibition is reported as -8.7%. Work on `Brc1cnc(N2CCCC2)nc1N1CCCCC1` yielded an inhibition of 0.1%. Compound `CC1(C)CC(O)C(CCC(O)c2ccccc2)C(C)(C)N1` (configuration not stated) has an inhibition of 6.7%. `CCCS(=O)(=O)Nc1c(C(=O)O)[nH]c2ccccc12` gave an inhibition of 2.1%. `CCCN(CCC)CCNC(=O)c1cc2c(C)nc3ccccc3c2o1` was tested, and the inhibition was 4.8%. Compound `O=C(O)Cc1ccc(NC(=O)C2CCCCC2C(=O)O)cc1` (configuration not stated) has an inhibition of -3.1%. For `COc1ccc(S(=O)(=O)NC2(C(F)(F)F)N=C3SCCN3C2=O)cc1` (configuration not stated), the inhibition was 0.8%. Compound `Fc1ccccc1C(c1nnnn1Cc1ccc2c(c1)OCO2)N1CCN(Cc2ccccc2)CC1` (configuration not stated) has an inhibition of 10.3%. For `CCOc1cccc(-c2nnc3sc(COc4ccc(OC)cc4)nn23)c1`, the inhibition was -1%. `CCOC(=O)c1nc(-c2ccc3c(c2)OCO3)[nH]c1C` gave an inhibition of -7.4%. `CCOC(=O)N1CCN(C(=O)c2cnc3n(c2=O)CCS3)CC1` showed an inhibition of -0.5%. For `O=C(CN1CCN(c2ccccc2F)CC1)c1ccc2c(c1)OCO2`, the inhibition was -9.1%. Work on `CCOC(=O)C1CCN(C(=O)Cc2c(C(=O)O)[nH]c3ccccc23)CC1` yielded an inhibition of 0.3%. Work on `CN(C)S(=O)(=O)c1ccc(Oc2ccc(S(=O)(=O)N(C)C)cc2)cc1` yielded an inhibition of 0.3%. In the case of `Cc1ccc(NC(=O)CN(C)S(=O)(=O)c2cnc[nH]2)cc1C`, the inhibition is reported as -2.5%. In the case of `Cc1c(NC(=O)C(C)OC(=O)c2cc3c4ccccc4n(C)c3s2)c(=O)n(-c2ccccc2)n1C` (configuration not stated), the inhibition is reported as 0.1%. In the case of `CCOc1ccccc1NC(=O)c1cc(S(=O)(=O)N2CCC3(CC2)OCCO3)ccc1F`, the inhibition is reported as -14.8%. `CCOC(=O)N1CCC(NC(=O)Cn2cc3c(n2)CCCCC3)CC1` was tested, and the inhibition was 0.2%. `CCCCOC(=O)Nc1nccs1` was tested, and the inhibition was -2.9%. `CCn1cc(C(=O)NC2CCCCCC2)c(=O)c2cc(S(=O)(=O)N3CCCCC3)ccc21` was tested, and the inhibition was -5.2%. In the case of `O=C(O)C1CCCCC1C(=O)Nc1ccc(Cl)cc1` (configuration not stated), the inhibition is reported as -0.4%. `COCCN1C(=O)c2oc3c(C)cc(C)cc3c(=O)c2C1c1cccc(O)c1` (configuration not stated) gave an inhibition of -10.9%. With `COc1ccc(NC(=O)CCNC(=O)Cn2ccc3ccccc3c2=O)c(OC)c1` the inhibition was -0.5%. For `Cc1cc(NC(=O)c2cc(-c3cccs3)on2)nn1Cc1ccc(Cl)cc1`, the inhibition was 2%. For `COC(=O)C1=C(C)Nc2ncnn2C1c1ccco1` (configuration not stated), the inhibition was 0.6%. For `Cc1cc(N2C(=O)C(=O)/C(=C(/O)c3ccccc3)C2c2cccc(Br)c2)no1` (configuration not stated), the inhibition was -8.1%. With `CCOC(=O)c1cn(CC(=O)Nc2ccc(C(C)C)cc2)nn1` the inhibition was 1.8%. Compound `Cc1ccc(S(=O)(=O)N2C3C=CC(C3)C2C(=O)O)cc1` (configuration not stated) has an inhibition of 0.9%. `O=C(CCSCCc1ccccn1)Nc1nccs1` gave an inhibition of 0.5%. Work on `Cc1cccc(NC(=O)CN2CCCN(S(=O)(=O)c3ccc(Br)s3)CC2)c1` yielded an inhibition of 6.3%. For `COc1ccc(/C(O)=C2\C(=O)C(=O)N(Cc3ccco3)C2c2ccc(OC)cc2OC)cc1` (configuration not stated), the inhibition was 26.8%. `C[N+](C)(C)CCOP(=O)([O-])OC[C@H](O)CO` showed an inhibition of 5.6%. `COc1ccccc1CNC(=O)Cn1cc2c(n1)CCCC2` gave an inhibition of -1.9%. With `CCOC(=O)CNC(=O)CN1C(=O)CCSc2ccccc21` the inhibition was -6.4%. `O=C(CC1Oc2ccccc2NC1=O)NCCCN1CCN(Cc2ccccc2)CC1` (configuration not stated) showed an inhibition of -1.8%. Compound `C/C(N)=C(\C#N)C(=O)NCCc1ccccn1` has an inhibition of -4.6%. Work on `CC(=O)Nc1ccc(-c2cn3cccnc3n2)cc1` yielded an inhibition of 2.3%. `CCOC(=O)c1cnc(-n2nc(C)cc2C)nc1Nc1cccc(C(C)=O)c1` showed an inhibition of 9%. In the case of `O=C1C(=O)N(CCN2CCOCC2)C(c2ccccn2)/C1=C(/O)c1ccc(Cl)cc1` (configuration not stated), the inhibition is reported as -6.2%. `O=C1CC(c2cccc(F)c2)C2=C(CCCC2=O)N1` (configuration not stated) gave an inhibition of 4.1%. `CCOc1cccc(/C(O)=C2/C(=O)C(=O)N(CCOC)C2c2ccncc2)c1` (configuration not stated) showed an inhibition of -3.8%. Work on `CC1CCC(NS(=O)(=O)c2ccc3c(c2)n(C)c(=O)c(=O)n3C)CC1` (configuration not stated) yielded an inhibition of -4.7%. `COc1cc2c(cc1OC)C(c1ccc(C)o1)CC(=O)N2` (configuration not stated) was tested, and the inhibition was -0.6%. With `COc1ccccc1N1CCN(c2nc3ccccc3n3nnnc23)CC1` the inhibition was -3.6%. In the case of `CCOC(=O)N1CCC(Nc2c(NCCN3CCN(c4cccc(Cl)c4)CC3)c(=O)c2=O)CC1`, the inhibition is reported as 8%. Compound `CCCS(=O)(=O)N1CCCC(C(=O)NCCN2CCCCC2C)C1` (configuration not stated) has an inhibition of 3.4%. `O=C(Nc1cccc(OCC(=O)N2CCOCC2)c1)C1CCCCC1` was tested, and the inhibition was -0.9%. `Cc1nnc(SCC(=O)N(C(C)C)C(C)C)nc1C` showed an inhibition of -5.7%. Work on `O=c1c2ccccc2[nH]c(=S)n1CCN1CCC(=C(c2ccc(F)cc2)c2ccc(F)cc2)CC1` yielded an inhibition of -11%. With `CCCNC(=O)C1CC(=O)N(c2ccc(OCC(=O)Nc3cccc(C)c3C)cc2)C1` (configuration not stated) the inhibition was -4.6%. Compound `O=C(COC(=O)C12CC3CC(CC(C3)C1)C2)NCc1ccco1` has an inhibition of 0.4%. For `CCOc1ccc(C(CC(=O)O)NC(=O)COc2ccccc2)cc1` (configuration not stated), the inhibition was 0.6%. In the case of `COc1cc2ccccc2cc1C(=O)Nc1ccc(S(=O)(=O)Nc2cc(C)on2)cc1`, the inhibition is reported as 1.4%. `Cc1ccccc1-n1nnc2c(=O)oc3ccccc3c21` showed an inhibition of -2.1%. With `CC(C)Cc1cc(C(=O)Nc2cc(Br)ccc2O)no1` the inhibition was -1.4%. In the case of `CC1(C)Oc2ccc3ccc(=O)oc3c2/C(=C/NCCO)C1=O`, the inhibition is reported as -5.7%. Work on `COc1ccc(/C(O)=C2/C(=O)C(=O)N(CC3CCCO3)C2c2ccc(OC)c(OC)c2)cc1` (configuration not stated) yielded an inhibition of -7.5%. In the case of `Cc1cc(C)c2c(n1)nn1c(N3CCOCC3)cc(C)nc21`, the inhibition is reported as -1.1%. For `Cc1nc2ccccc2c2oc(C(=O)NCC3CCCO3)cc12` (configuration not stated), the inhibition was 3.5%. `COCCCNC(=O)c1ccc2c(c1)ncn2-c1ccccc1OC` gave an inhibition of 0.4%. `Clc1ccc(Cc2nn3c(-c4ccncc4)nnc3s2)cc1` was tested, and the inhibition was 54.5% (active). In the case of `O=C(CC(NCCN1CCOCC1)C(=O)O)Nc1cccc(Cl)c1` (configuration not stated), the inhibition is reported as 4.9%. Work on `COc1cc(C2C(C(=O)c3ccc(C)o3)=C(O)C(=O)N2Cc2cccnc2)ccc1O` (configuration not stated) yielded an inhibition of 28.1%. With `COc1cccc(Nc2nnc(SCC(=O)N3CC(C)OC(C)C3)s2)c1` (configuration not stated) the inhibition was -0.3%. In the case of `COc1ccc(CC(NC(C)=O)C(=O)NC2CCN(C(=O)Nc3ccc(C#N)cc3)CC2)cc1OC` (configuration not stated), the inhibition is reported as 17.9%. `CCOc1ccc2c(=O)c(-c3ccc4c(c3)OCCCO4)c(C)oc2c1` gave an inhibition of -9.1%. Compound `CCC1=C(C(=O)OC)C(c2cc(OC)ccc2OC)C(C#N)=C(N)O1` (configuration not stated) has an inhibition of -1.1%. In the case of `Cc1ccc(Nc2cc(=O)n(C3CCCCC3)c(=O)[nH]2)cc1C`, the inhibition is reported as -0.5%.
